PLCb3 inh: blocks human PLC-beta3 enzyme activity; inhibition, % at 12.2 µM; Purified PLC-beta3, fluorogenic substrate, fluorescence; hit rate 0.18% among 370,000; Q01970; in the data active means inhibition above about 11%;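 further: 0% = median of compound wells on plate and 100% = full blocker control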
Target sequence (Q01970 whole entry, looked up): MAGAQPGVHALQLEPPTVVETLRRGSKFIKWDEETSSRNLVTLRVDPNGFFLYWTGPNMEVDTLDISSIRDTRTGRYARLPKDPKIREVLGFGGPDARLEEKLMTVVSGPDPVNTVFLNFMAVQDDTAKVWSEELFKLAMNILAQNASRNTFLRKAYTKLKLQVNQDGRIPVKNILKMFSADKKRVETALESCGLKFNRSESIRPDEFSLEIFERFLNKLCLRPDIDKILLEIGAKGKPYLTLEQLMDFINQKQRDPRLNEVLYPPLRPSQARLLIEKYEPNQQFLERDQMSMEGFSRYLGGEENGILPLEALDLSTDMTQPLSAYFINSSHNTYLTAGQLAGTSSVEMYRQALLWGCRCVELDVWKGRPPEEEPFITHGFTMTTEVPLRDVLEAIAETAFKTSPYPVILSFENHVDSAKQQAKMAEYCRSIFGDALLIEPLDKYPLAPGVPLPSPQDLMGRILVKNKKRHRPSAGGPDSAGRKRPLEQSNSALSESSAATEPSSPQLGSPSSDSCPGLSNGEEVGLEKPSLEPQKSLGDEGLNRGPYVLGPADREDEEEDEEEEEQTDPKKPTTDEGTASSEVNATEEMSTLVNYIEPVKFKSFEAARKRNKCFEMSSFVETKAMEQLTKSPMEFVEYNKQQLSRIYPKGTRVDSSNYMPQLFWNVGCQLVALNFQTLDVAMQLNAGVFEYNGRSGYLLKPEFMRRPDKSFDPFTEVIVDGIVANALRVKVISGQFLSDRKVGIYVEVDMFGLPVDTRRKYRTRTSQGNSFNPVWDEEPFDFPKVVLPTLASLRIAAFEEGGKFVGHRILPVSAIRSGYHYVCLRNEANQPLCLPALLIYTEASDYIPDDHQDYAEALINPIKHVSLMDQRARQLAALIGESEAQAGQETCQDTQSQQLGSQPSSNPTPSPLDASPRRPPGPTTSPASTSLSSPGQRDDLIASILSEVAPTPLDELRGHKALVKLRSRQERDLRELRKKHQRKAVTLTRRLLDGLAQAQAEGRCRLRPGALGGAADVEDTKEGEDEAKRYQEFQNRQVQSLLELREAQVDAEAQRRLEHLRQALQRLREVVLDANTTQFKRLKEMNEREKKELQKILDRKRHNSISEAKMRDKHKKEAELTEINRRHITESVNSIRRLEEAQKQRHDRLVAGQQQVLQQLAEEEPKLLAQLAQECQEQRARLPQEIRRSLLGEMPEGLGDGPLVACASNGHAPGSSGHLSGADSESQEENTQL
Rce1 inhib: blocks yeast Ras-converting enzyme. yeast membranes, quenched prenylated peptide cleavage fluorescence. calls only. Q03530. hit rate 0.27% among 290,000;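 active means fall in fluorescence gain of 50% or more versus controls, with final raw signal at or below 3038400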;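 further: plate controls were neutral control wells for no effect and wells lacking membranes for full effect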
GC-B act: GC-B (human) receptor activation. P20594. AID 1920062. hit rate 0.11% among 370,000. activation, % at 10 µM. HEK293-GC-B cells, CNP EC30, cGMP TR-FRET; 0% at EC30 CNP, 100% saturating CNP;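 active means activation at 10 µM reaching about 35% in either raw or pattern-adjusted values, limit read from the data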
NPR1 activator: GC-A (human) enzyme activation; P16066; HEK293 GC-A cells, cGMP TR-FRET, EC30 ANP; 0% at EC30 ANP, 100% saturating ANP; activation, % at 10 µM; hit rate 0.14% among 370,000; AID 1671463; in the data active means activation above about 40%
M18AAP inhibitor: blocks P. falciparum M18 aspartyl aminopeptidase; recombinant PfM18AAP, H-Glu-NHMec fluorogenic cleavage; inhibition, % at 7.35 µM; hit rate 1.2% among 290,000; AID 1822;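 active means inhibition above the campaign mean inhibition over all tested compounds plus 3 SD, cut at about 28% in these data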;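 further: 0% = plate median of test compound wells and 100% = 2 mM ZnCl2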
PLC-gamma1 inh: inhibitors of human phospholipase C gamma1 | P19174 | purified PLC-gamma1, fluorogenic substrate, fluorescence | inhibition, % at 12.2 µM | hit rate 0.84% among 370,000 | AID 720700; in the data active means inhibition above about 9.5%
Active calls of the source: *; i = inactive; . = no result shown; + = active, no number. The list is not random: actives were taken first. Their share in the collection is about 2.2%.

SMILES	PLCb3 inh	Rce1 inhib	GC-B act	NPR1 activator	M18AAP inhibitor	PLC-gamma1 inh
COC(=O)[C@]12C[C@H](CC(=O)NCCc3ccccc3OC)C(=O)N(Cc3cccc4ccccc34)C1=C[C@H](C(C)C)O[C@@H]2C1CC1	3.4	.	0.3	-9.2	.	1.1
CNCC(=O)Nc1ccc(Cl)c(C(F)(F)F)c1	0.1	i	-1.2	-2.4	6.9	1.6
O=C1C(Cl)=C(Nc2ccccc2O)C(=O)N1c1ccccc1	-5.5	.	0.3	0.0	45.8*	0.4
CCCCOCCCNC(=O)C[C@H]1C[C@@]2(C(=O)OC)C(=C[C@H](COCc3ccccc3)O[C@@H]2C)N(Cc2ccco2)C1=O	-1.8	.	-1.1	6.4	.	-0.7
Cc1cccc(OCC(=O)NC(=S)NNC(=O)c2ccncc2)c1	-9.6	i	3.6	3.1	45.2*	-5.1
Oc1ccc(CCc2n[nH]c(=S)n2-c2ccc(F)cc2)cc1	-6.2	i	15.8	0.2	28.5*	2.2
O=C(Cn1ncc(Cl)c(Cl)c1=O)c1ccc(Cl)cc1	-2.3	i	21.7	70.5*	-4.3	0.4
O=C1OCCC1Sc1nnc(-c2ccc(Br)cc2)o1 (stereo not given)	0.8	i	23.0	66.0*	-9.4	0.6
Cc1ccc2nc(-c3ccc(NC(=O)CSc4nnc(-c5ccccc5)n4Cc4ccco4)cc3)sc2c1	-74.5	.	3.8	2.5	.	-42.4
COc1ccc(-c2cc3ccc(OCc4nn[nH]n4)cc3oc2=O)cc1OC	i	+	1.3	18.2	5.5	i
CC1(c2cccc(Br)c2)NC(=O)N(CC(=O)Nc2cccnc2Cl)C1=O (stereo not given)	-0.5	i	1.0	1.7	4.6	10.5*
Cc1ccc2nc(-c3ccccc3)cn2c1	-20.4	+	-0.2	-1.5	-12.4	-11.1
O=C1C[C@@H](O)[C@H](O)c2cccc(O)c21	-39.5	.	1.3	4.7	.	-26.4
C=CCN1C(=O)c2n[nH]c(C(C)C)c2C1c1ccc(C)cc1 (stereo not given)	-0.8	.	0.2	-1.0	.	4.9
O=C(NC1CCCCCC1)C(=S)NC1CCCCC1	2.1	i	7.7	-1.0	30.2*	2.0
Cn1nc(N)c2c(-c3ccccc3)c(C#N)c(N)nc21	4.8	i	-2.3	-1.0	-7.8	4.1
NC(=O)C1CCN(C(=O)c2cccc(S(=O)(=O)N3CCc4ccccc4C3)c2)CC1	-2.9	i	6.8	0.4	2.7	1.8
Cc1ccc(-c2cc(C(=O)NN=C/C=C/c3ccco3)[nH]n2)cc1C	-11.7	.	-1.1	0.3	.	-0.4
CCCNC(=O)C(=O)Nc1ccc(N(C)C)cc1	8.0	i	-4.0	-4.7	-0.5	11.3*
O=c1[nH]c2ccc(S(=O)(=O)N3CCN(C4CCCCC4)CC3)cc2[nH]c1=O	-56.9	+	4.2	3.6	-5.4	-37.0
O=c1cc(-c2ccc(Cl)cc2)oc(=O)[nH]1	1.2	i	1.4	-3.8	-14.6	-0.4
O=C(NCc1n[nH]c(=S)n1-c1cccc(C(F)(F)F)c1)c1ccc(S(=O)(=O)N2CCCC2)cc1	1.7	i	1.9	-1.8	26.8	0.8
Oc1c(N=NC(=S)Nc2ccccc2F)c2ccccc2n1Cc1ccccc1Cl	-1.1	+	-1.0	-4.1	1.8	8.6
O=C(Nc1ccc(C(O)(C(F)(F)F)C(F)(F)F)cc1)c1ccc(F)cc1Cl	0.8	.	-3.7	0.3	.	3.4
CN(C)C=Nc1ncc2c3ccccc3n(Cc3ccccc3)c2c1C#N	-22.4	i	35.4*	45.7*	-9.7	-16.8
SMILES	PLCb3 inh	Rce1 inhib	GC-B act	NPR1 activator	M18AAP inhibitor	PLC-gamma1 inh
Oc1cccc(/C=N/NC(=S)NCCN2CCOCC2)c1O	-21.7	i	0.7	-0.9	28.9*	-13.5
O=C(O)c1ccccc1C(=O)Nc1cc(C(F)(F)F)ccc1N1CCCC1	2.6	i	1.9	-1.2	-3.4	10.4*
CC1CN(Cc2nc3c(c(=O)n(C)c(=O)n3C)n2CC(=O)c2ccccc2)CC(C)O1 (stereo not given)	1.3	i	5.5	1.2	-8.8	0.0
CC1(C)CCCN(C(=O)c2coc(=O)c(Br)c2)C1	-209.7	+	3.1	-1.4	-4.9	-170.6
COc1ccc(-n2c(N)c(C(=O)NCc3ccco3)c3nc4ccccc4nc32)c(OC)c1	i	+	13.2	14.3	18.4	-483.8
O=C(Nc1nc2ncccn2c1-c1ccc(F)c(F)c1)c1ccccc1	-245.6	.	3.5	-2.1	.	-196.2
COC(=O)[C@]12C[C@H](CC(=O)NCc3ccc(C)o3)C(=O)N(Cc3ccc(Cl)cc3Cl)C1=C[C@H](C(C)(C)C)O[C@@H]2C	4.2	.	-1.0	-8.0	.	0.3
O=C(CCN1CCCCC1)c1ccccc1	1.9	i	-9.0	62.0*	-7.8	2.9
c1ccc(CCn2nnc(-c3ccc(N4CCOCC4)cc3)n2)cc1	3.1	.	2.5	-0.3	.	6.6
O=C(CN1CCCC1)Nc1ccc(F)cc1	1.5	i	-3.3	2.9	-7.5	4.7
CCOC(=O)N1CCN(C(=O)C[C@H]2C[C@@]3(C(=O)OC)C(=C[C@H](COCc4ccccc4)O[C@@H]3C)N(Cc3cccc4ccccc34)C2=O)CC1	2.4	.	0.0	-2.4	.	3.9
NC(=O)c1ccc(N=C2C(=O)Nc3ccc([N+](=O)[O-])cc32)cc1	-4.0	i	-15.8	-21.7	5.8	10.7*
Cc1ccc(S(=O)(=O)NC(=O)COc2ccc([N+](=O)[O-])cc2)cc1	-3.2	i	4.0	2.4	-2.0	-4.8
COCC(C)n1c(C)cc(C(=O)COC(=O)c2nc3nc(C)cc(C)n3n2)c1C (stereo not given)	-1.8	i	2.7	0.2	11.3	-2.9
CCC(Sc1nc(C)cc(C)n1)C(=O)O (stereo not given)	0.3	i	-4.1	-0.8	1.6	-5.8
O=C(NCc1ccccc1)OC1CCC12CCC(c1ccccc1)CC2 (stereo not given)	0.2	.	4.3	-2.5	.	0.2
C=CCn1c(C)cc(C(=O)Cn2ncc(Cl)c(Cl)c2=O)c1C	-1.8	i	48.9*	38.3	3.0	1.7
COCCCOc1ccnc(CS(=O)c2nc3ccccc3[nH]2)c1C (stereo not given)	-29.8	i	-6.2	-4.0	31.2*	-25.2
O=C(NC1CCCCN(Cc2cccc(C(F)(F)F)c2)C1=O)c1ccc(COc2ccccc2)cc1 (stereo not given)	0.1	.	0.2	4.9	.	0.0
Nc1[nH]c(C(=O)c2ccccc2)c(-c2ccccc2Cl)c1C(=O)NCCc1c[nH]c2ccccc12	-15.9	.	-10.6	-8.9	.	-13.9
COc1cc(/C=N/NC(=O)NC2CCCCC2)cc(OC)c1O	-10.6	i	-0.8	-2.2	29.4*	0.3
O=C(CSc1nc2ccccc2s1)N1N=C(c2cccs2)CC1c1ccc(F)cc1 (stereo not given)	-71.9	+	-2.3	0.3	-4.2	-53.4
COc1ccc(C2CC(c3ccc4ccccc4c3)=NN2C(=O)CNC2CCCCC2)cc1 (stereo not given)	-10.2	+	-9.9	-7.9	-19.3	-7.7
COC(=O)[C@]12C[C@H](CC(=O)NCc3ccc(C)o3)C(=O)N(Cc3ccc(Cl)cc3Cl)C1=C[C@H](COCc1ccccc1)O[C@@H]2C	0.8	.	2.5	-5.5	.	-4.1
